Data reported in PubChem BioAssay AID1159580 (chemical genetic matrix, 2015).
Several values for one entry are separate records, joined by “and”; a condition that tells them apart may be missing. Identical values can stand only once. In all, about 5,500 compounds went through this assay and about 2,000 (36%) were called active. Not shown: some 18% with an inconclusive outcome. No stated cut-off is given here; in the data, active means normalized growth mostly below about 0.91 (no sharp cut-off); inconclusive means no clear call, values can overlap the other calls; inactive means mostly above about 0.92. Some of the results follow.

Assay: chemical genetic growth profiling, strain panel (AID 1159580);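 further: tested at 20 µM; growth read once vehicle control cultures reached saturation at 30 °C; 1 = growth at the plate median or of vehicle wells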
Conditions: growth OD

Measured: normalized growth

CC(N=C(NC#N)Nc1ccncc1)C(C)(C)C (stereo not drawn)
inactive: S. cerevisiae deletion strains, locus YJR043C, strain POL32, stronger effect = lower value 1.02 | S. cerevisiae deletion strains, locus YJR075W, strain HOC1, stronger effect = lower value 1.03 | S. cerevisiae deletion strains, locus YKL009W, strain mrt4, stronger effect = lower value 1.04 | S. cerevisiae deletion strains, locus YKL068W, stronger effect = lower value 1.01 | S. cerevisiae deletion strains, locus YKL085W, strain MDH1 (second series), stronger effect = lower value 1.01 | S. cerevisiae deletion strains, locus YKL085W, strain MDH1, stronger effect = lower value 1.01 | S. cerevisiae deletion strains, locus YKL160W, strain elf1, stronger effect = lower value 0.97 | S. cerevisiae deletion strains, locus YKL190W, strain CNB1, stronger effect = lower value 1.01 | S. cerevisiae deletion strains, locus YKR001C, strain vps1, stronger effect = lower value 1.02 | S. cerevisiae deletion strains, locus YKR026C, strain gcn3, stronger effect = lower value 0.978 | S. cerevisiae deletion strains, locus YKR091W, strain srl3, stronger effect = lower value 0.993 | S. cerevisiae deletion strains, locus YLL001W, strain dnm1, stronger effect = lower value 0.956 | S. cerevisiae deletion strains, locus YLL026W, stronger effect = lower value 0.968 | S. cerevisiae deletion strains, locus YLL041C, strain sdh2, stronger effect = lower value 0.982 | S. cerevisiae deletion strains, locus YLR027C, strain aat2, stronger effect = lower value 0.967 | S. cerevisiae deletion strains, locus YLR039C, strain RIC1, stronger effect = lower value 1.02 | S. cerevisiae deletion strains, locus YLR058C, strain SHM2, stronger effect = lower value 1.01 | S. cerevisiae deletion strains, locus YLR102C, strain apc9, stronger effect = lower value 1.02 | S. cerevisiae deletion strains, locus YLR221C, strain rsa3, stronger effect = lower value 1.02 | S. cerevisiae deletion strains, locus YLR258W, strain gsy2, stronger effect = lower value 1.01 | S. cerevisiae deletion strains, locus YLR262C, strain YPT6 (second series), stronger effect = lower value 0.947 | S. cerevisiae deletion strains, locus YLR262C, strain YPT6, stronger effect = lower value 1.04 | S. cerevisiae deletion strains, locus YLR268W, strain sec22, stronger effect = lower value 1.06 | S. cerevisiae deletion strains, locus YLR320W, strain mms22, stronger effect = lower value 1.02 | S. cerevisiae deletion strains, locus YLR330W, strain CHS5, stronger effect = lower value 1.01 | S. cerevisiae deletion strains, locus YLR342W, strain FKS1 (second series), stronger effect = lower value 0.984 | S. cerevisiae deletion strains, locus YLR342W, strain FKS1, stronger effect = lower value 0.945 | S. cerevisiae deletion strains, locus YLR357W, strain rsc2, stronger effect = lower value 0.957 | S. cerevisiae deletion strains, locus YLR370C, strain arc18, stronger effect = lower value 0.972 | S. cerevisiae deletion strains, locus YLR371W, strain rom2, stronger effect = lower value 1.04 | S. cerevisiae deletion strains, locus YLR384C, strain iki3, stronger effect = lower value 0.968 | S. cerevisiae deletion strains, locus YLR418C, strain cdc73, stronger effect = lower value 1.04 | S. cerevisiae deletion strains, locus YML016C, strain PPZ1, stronger effect = lower value 1 | S. cerevisiae deletion strains, locus YML032C, strain rad52, stronger effect = lower value 1.03 | S. cerevisiae deletion strains, locus YML120C, strain ndi1, stronger effect = lower value 0.964 | S. cerevisiae deletion strains, locus YML124C, strain tub3, stronger effect = lower value 1.01 | S. cerevisiae deletion strains, locus YMR058W, strain fet3, stronger effect = lower value 0.978 | S. cerevisiae deletion strains, locus YMR078C, strain ctf18, stronger effect = lower value 1.02 | S. cerevisiae deletion strains, locus YMR125W, strain sto1, stronger effect = lower value 0.984 | S. cerevisiae deletion strains, locus YMR129W, stronger effect = lower value 0.981 | S. cerevisiae deletion strains, locus YMR205C, strain PFK2, stronger effect = lower value 0.984 | S. cerevisiae deletion strains, locus YMR223W, strain ubp8, stronger effect = lower value 0.994 | S. cerevisiae deletion strains, locus YMR231W, strain pep5, stronger effect = lower value 1 | S. cerevisiae deletion strains, locus YMR263W, strain SAP30, stronger effect = lower value 1.04 | S. cerevisiae deletion strains, locus YMR307W, strain GAS1, stronger effect = lower value 0.992 and 1.03 | S. cerevisiae deletion strains, locus YNL067W, strain RPL9B, stronger effect = lower value 1.04 | S. cerevisiae deletion strains, locus YNL071W, strain lat1, stronger effect = lower value 0.988 | S. cerevisiae deletion strains, locus YNL128W, strain TEP1, stronger effect = lower value 1.02 | S. cerevisiae deletion strains, locus YNL153C, strain GIM3, stronger effect = lower value 1.02 | S. cerevisiae deletion strains, locus YNL175C, strain NOP13, stronger effect = lower value 1 | S. cerevisiae deletion strains, locus YNL197C, strain WHI3, stronger effect = lower value 0.977 | S. cerevisiae deletion strains, locus YNL209W, strain ssb2, stronger effect = lower value 0.993 | S. cerevisiae deletion strains, locus YNL224C, strain SQS1, stronger effect = lower value 0.992 | S. cerevisiae deletion strains, locus YNL233W, strain BNI4, stronger effect = lower value 1.02 | S. cerevisiae deletion strains, locus YNL248C, strain rpa49, stronger effect = lower value 1.02 | S. cerevisiae deletion strains, locus YNL250W, strain rad50, stronger effect = lower value 1.01 | S. cerevisiae deletion strains, locus YNL271C, strain bni1, stronger effect = lower value 1.02 | S. cerevisiae deletion strains, locus YNL298W, strain CLA4, stronger effect = lower value 1.02 | S. cerevisiae deletion strains, locus YNL307C, strain MCK1, stronger effect = lower value 1.02 | S. cerevisiae deletion strains, locus YNL322C, strain KRE1 (second series), stronger effect = lower value 0.982 | S. cerevisiae deletion strains, locus YNL322C, strain KRE1, stronger effect = lower value 1.02 and 1 | S. cerevisiae deletion strains, locus YNR049C, strain mso1, stronger effect = lower value 0.986 | S. cerevisiae deletion strains, locus YNR052C, strain pop2, stronger effect = lower value 1.01 | S. cerevisiae deletion strains, locus YOL006C, strain TOP1, stronger effect = lower value 1.08 | S. cerevisiae deletion strains, locus YOL012C, strain htz1 1.52 | S. cerevisiae deletion strains, locus YOL147C, strain pex11, stronger effect = lower value 1.01 | S. cerevisiae deletion strains, locus YOR001W, strain rrp6, stronger effect = lower value 0.957 | S. cerevisiae deletion strains, locus YOR061W, strain CKA2, stronger effect = lower value 0.999 | S. cerevisiae deletion strains, locus YOR069W, strain VPS5, stronger effect = lower value 1.01 | S. cerevisiae deletion strains, locus YOR070C, strain gyp1, stronger effect = lower value 0.996 | S. cerevisiae deletion strains, locus YOR080W, strain dia2, stronger effect = lower value 0.963 | S. cerevisiae deletion strains, locus YOR083W, strain WHI5 (second series), stronger effect = lower value 0.984 | S. cerevisiae deletion strains, locus YOR083W, strain WHI5, stronger effect = lower value 0.956 | S. cerevisiae deletion strains, locus YOR106W, strain vam3, stronger effect = lower value 0.964 | S. cerevisiae deletion strains, locus YOR136W, strain idh2, stronger effect = lower value 1.01 | S. cerevisiae deletion strains, locus YOR144C, strain elg1, stronger effect = lower value 1.02 | S. cerevisiae deletion strains, locus YOR184W, strain ser1, stronger effect = lower value 1.03 | S. cerevisiae deletion strains, locus YOR265W, strain rbl2, stronger effect = lower value 0.98 | S. cerevisiae deletion strains, locus YOR270C, strain vph1, stronger effect = lower value 0.997 | S. cerevisiae deletion strains, locus YOR290C, strain snf2, stronger effect = lower value 1.01 | S. cerevisiae deletion strains, locus YOR316C, strain cot1, stronger effect = lower value 1.02 | S. cerevisiae deletion strains, locus YPL051W, strain arl3, stronger effect = lower value 0.985 | S. cerevisiae deletion strains, locus YPL055C, strain LGE1, stronger effect = lower value 1.03 | S. cerevisiae deletion strains, locus YPL078C, strain atp4, stronger effect = lower value 0.919 | S. cerevisiae deletion strains, locus YPL106C, strain sse1, stronger effect = lower value 0.945 | S. cerevisiae deletion strains, locus YPL240C, strain hsp82, stronger effect = lower value 0.972 | S. cerevisiae deletion strains, locus YPL241C, strain CIN2, stronger effect = lower value 1 | S. cerevisiae deletion strains, locus YPR119W, strain clb2, stronger effect = lower value 1.02 | S. cerevisiae deletion strains, locus YPR141C, strain kar3, stronger effect = lower value 1.01 | S. cerevisiae deletion strains, locus YPR163C, strain tif3, stronger effect = lower value 1.03 | S. cerevisiae deletion strains, locus YPR167C, strain met16, stronger effect = lower value 1.02 | S. cerevisiae deletion strains, strain wtn01, stronger effect = lower value 1.05 | S. cerevisiae strains, strain wild type, stronger effect = lower value 1.01
